# Laboratory results as given in the supplement of paper PMC4022240.
# ± gives the standard deviation.
# T1: HaloTag-ATRX ADD domain (163-292)
# T1 chain: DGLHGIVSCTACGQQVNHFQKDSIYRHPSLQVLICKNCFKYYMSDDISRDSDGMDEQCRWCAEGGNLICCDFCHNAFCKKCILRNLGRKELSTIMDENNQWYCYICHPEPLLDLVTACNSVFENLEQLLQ
# Columns and labels:
# Assay in all cases: peptide microarray binding signal (635 nm), min-max normalized on array (fraction of array maximum); higher = stronger binding
# [1] = target: T1, HaloTag-ATRX ADD domain (163-292)
# In short: (§1)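 Binding signal is the mean intensity of triplicate spots, min-max scaled within each library. Histone 13-mer peptide–cellulose conjugates were spotted in triplicate on nitrocellulose with a Cy3 tracer and blocked overnight at 4°C. Probing lasted 1 h at 4°C, either with biotin-labelled HaloTag reader fusions (10 nM to 1 μM) and streptavidin-Alexa Fluor 647 or with rabbit histone antibodies (1:10,000 to 1:2,000) and anti-rabbit Alexa 647. An Axon GenePix 4000B read signal at 635 nm and misprints at 532 nm.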
# [2] = target: HaloTag-ING2 PHD (mouse Ing2 200-280)
# In short: as §1
# [3] = target: anti-H3K4me3 antibody ab8580
# In short: as §1
# [4] = target: anti-H3K9me3 antibody ab8898
# In short: as §1
# [5] = peptide region: H3 112-124, peptide modifications: H3K115ac H3K122me2, binder concentration: 1:2,000 dilution
# [6] = peptide region: H3 112-124, peptide modifications: H3K115ac H3K122me2, binder concentration: 1:10,000 dilution
# [7] = peptide region: H3 112-124, peptide modifications: H3K115ac H3K122ac, binder concentration: 1:2,000 dilution
# [8] = peptide region: H3 112-124, peptide modifications: H3K115ac H3K122ac, binder concentration: 1:10,000 dilution
# [9] = peptide region: H3 112-124, peptide modifications: H3K115me1 H3K122me1, binder concentration: 1:2,000 dilution
# [10] = peptide region: H3 112-124, peptide modifications: H3K115me1 H3K122me1, binder concentration: 1:10,000 dilution
# [11] = peptide region: H3 73-85, peptide modifications: H3T80ph, binder concentration: 1:2,000 dilution
# [12] = peptide region: H3 73-85, peptide modifications: H3T80ph, binder concentration: 1:10,000 dilution
# [13] = peptide region: H3 112-124, peptide modifications: H3K115ac H3K122me1, binder concentration: 1:2,000 dilution
# [14] = peptide region: H3 112-124, peptide modifications: H3K115ac H3K122me1, binder concentration: 1:10,000 dilution
binder,measurement,setting,value
IHAKRVTIMPKDI [H3 112-124 I H A Kac R V T I M P Kme2 D I],peptide microarray binding signal,"[1]; peptide region: H3 112-124, peptide modifications: H3K115ac H3K122me2, binder concentration: 50 nM",0.00668 ± 0.00012
same,peptide microarray binding signal,"[1]; peptide region: H3 112-124, peptide modifications: H3K115ac H3K122me2, binder concentration: 500 nM",0.0132 ± 0.00064
same,peptide microarray binding signal,"[2]; peptide region: H3 112-124, peptide modifications: H3K115ac H3K122me2, binder concentration: 10 nM",0.0198 ± 0.004
same,peptide microarray binding signal,"[2]; peptide region: H3 112-124, peptide modifications: H3K115ac H3K122me2, binder concentration: 100 nM",0.0271 ± 0.0018
same,peptide microarray binding signal,[3]; [5],0.00159 ± 0.00013
same,peptide microarray binding signal,[3]; [6],0.00211 ± 5.8e-05
same,peptide microarray binding signal,[4]; [5],0.00169 ± 0.00021
same,peptide microarray binding signal,[4]; [6],0.00133 ± 4e-05
IHAKRVTIMPKDI [H3 112-124 I H A Kac R V T I M P Kac D I],peptide microarray binding signal,"[1]; peptide region: H3 112-124, peptide modifications: H3K115ac H3K122ac, binder concentration: 50 nM",0.00947 ± 0.0003
same,peptide microarray binding signal,"[1]; peptide region: H3 112-124, peptide modifications: H3K115ac H3K122ac, binder concentration: 500 nM",0.0259 ± 0.00095
same,peptide microarray binding signal,"[2]; peptide region: H3 112-124, peptide modifications: H3K115ac H3K122ac, binder concentration: 10 nM",0.0323 ± 0.0014
same,peptide microarray binding signal,"[2]; peptide region: H3 112-124, peptide modifications: H3K115ac H3K122ac, binder concentration: 100 nM",0.0605 ± 0.013
same,peptide microarray binding signal,[3]; [7],0.00336 ± 0.0003
same,peptide microarray binding signal,[3]; [8],0.00417 ± 0.0002
same,peptide microarray binding signal,[4]; [7],0.00288 ± 0.00013
same,peptide microarray binding signal,[4]; [8],0.00242 ± 9.5e-05
IHAKRVTIMPKDI [H3 112-124 I H A Kme R V T I M P Kme D I],peptide microarray binding signal,"[1]; peptide region: H3 112-124, peptide modifications: H3K115me1 H3K122me1, binder concentration: 50 nM",0.00511 ± 9.8e-05
same,peptide microarray binding signal,"[1]; peptide region: H3 112-124, peptide modifications: H3K115me1 H3K122me1, binder concentration: 500 nM",0.0109 ± 9.7e-05
same,peptide microarray binding signal,"[2]; peptide region: H3 112-124, peptide modifications: H3K115me1 H3K122me1, binder concentration: 10 nM",0.0179 ± 0.0021
same,peptide microarray binding signal,"[2]; peptide region: H3 112-124, peptide modifications: H3K115me1 H3K122me1, binder concentration: 100 nM",0.0298 ± 0.0035
same,peptide microarray binding signal,[3]; [9],0.00187 ± 0.00022
same,peptide microarray binding signal,[3]; [10],0.00234 ± 0.00015
same,peptide microarray binding signal,[4]; [9],0.00121 ± 5.5e-05
same,peptide microarray binding signal,[4]; [10],0.00115
EIAQDFKTDLRFQ [H3 73-85 E I A Q D F K Tph D L R F Q],peptide microarray binding signal,"[1]; peptide region: H3 73-85, peptide modifications: H3T80ph, binder concentration: 50 nM",0.00129 ± 3.8e-05
same,peptide microarray binding signal,"[1]; peptide region: H3 73-85, peptide modifications: H3T80ph, binder concentration: 500 nM",0.00386 ± 0.00022
same,peptide microarray binding signal,"[2]; peptide region: H3 73-85, peptide modifications: H3T80ph, binder concentration: 10 nM",0.00406 ± 0.00014
same,peptide microarray binding signal,"[2]; peptide region: H3 73-85, peptide modifications: H3T80ph, binder concentration: 100 nM",0.000921
same,peptide microarray binding signal,[3]; [11],0.000547 ± 3.5e-05
same,peptide microarray binding signal,[3]; [12],0.000685 ± 7.2e-06
same,peptide microarray binding signal,[4]; [11],0.00186 ± 2e-05
same,peptide microarray binding signal,[4]; [12],0.00127 ± 4.6e-05
IHAKRVTIMPKDI [H3 112-124 I H A Kac R V T I M P Kme D I],peptide microarray binding signal,"[1]; peptide region: H3 112-124, peptide modifications: H3K115ac H3K122me1, binder concentration: 50 nM",0.00809 ± 8.8e-05
same,peptide microarray binding signal,"[1]; peptide region: H3 112-124, peptide modifications: H3K115ac H3K122me1, binder concentration: 500 nM",0.0164 ± 0.00068
same,peptide microarray binding signal,"[2]; peptide region: H3 112-124, peptide modifications: H3K115ac H3K122me1, binder concentration: 10 nM",0.0183 ± 0.00056
same,peptide microarray binding signal,"[2]; peptide region: H3 112-124, peptide modifications: H3K115ac H3K122me1, binder concentration: 100 nM",0.0281 ± 0.0012
same,peptide microarray binding signal,[3]; [13],0.00164 ± 0.00014
same,peptide microarray binding signal,[3]; [14],0.002054 ± 1.9e-05
same,peptide microarray binding signal,[4]; [13],0.00136 ± 6.1e-05
same,peptide microarray binding signal,[4]; [14],0.00138 ± 1.4e-05
